Data on 17 molecules can be found in the supplement of paper PMC10646978.

Molecules are shown by their SMILES. ± gives the standard deviation.

Holding throughout (settings): modulator concentration 10 µM
Experiment [1] relates to RAW-Dual (murine macrophage reporter line). The experiment in a line: NF-kB reporter (SEAP) activity fold change vs agonist alone; higher = enhanced NF-kB activity. A digest of the protocol:
(§1)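 Overnight stimulation with a PRR agonist followed pre-incubation for 1 hour at 37 °C with compound at 10 μM final. This was done in RAW-Dual murine macrophage reporter cells seeded at 50 000 per well in 384-well plates. NF-κB (SEAP, QUANTI-Blue absorbance at 620 nm) and IRF (Lucia luciferase, QUANTI-Luc luminescence) were read from the supernatant. Each reporter's fold change relative to the mean agonist-only control on the same plate was averaged over replicate plates.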

For experiment [2] the test system is unchanged. Put plainly: IRF reporter (Lucia luciferase) activity fold change vs agonist alone; higher = enhanced IRF activity. The method in brief:
as §1

Experiment [3] shares this test system. The experiment in a line: viability score (confluency relative to resting cells, overnight) (fraction); higher = more viable, active = viable (0.7 or more). A digest of the protocol: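 Confluency was the readout: RAW-Dual macrophages were imaged with IncuCyte after an overnight exposure to compound at 10 μM final. IncuCyte software produced two masks over all imaged wells. The viability score expresses confluency against resting cells, and both masks had to exceed 70% of resting cells for a compound to meet the cutoff.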

The mark [4] stands for this setting: agonist: CpG ODN 1826 0.5 ug/mL.

On to `COc1ccc(C(CN(C)C)C2(O)CCCCC2)cc1` (centres undefined) [Prestw-1170], for which the NF-kB reporter in experiment [1] (setting [4]) was 0.741 ± 0.12; in experiment [1] (agonist: LPS 0.1 ug/mL), 1.17 ± 0.14; in experiment [1] (agonist: MPLA […]), 0.956 ± 0.074. Besides, the figures for the IRF reporter in experiment [2] (agonist: 3'3'-cGAMP 10 ug/mL), in experiment [2] (agonist: LPS 0.1 ug/mL) and in experiment [2] (agonist: MPLA […]) were 0.916 ± 0.031, 1.11 ± 0.22 and 1.37 ± 0.23, respectively. The viability score in experiment [3] was 0.981 (active).
Turning to `CN1C2CCC1CC(OC(=O)C(CO)c1ccccc1)C2` (centres undefined), the NF-kB reporter worked out at 1.23 ± 0.29 in experiment [1] (setting [4]), 1.19 ± 0.083 in experiment [1] (agonist: LPS 0.1 ug/mL) and 1.14 ± 0.098 in experiment [1] (agonist: MPLA […]). Besides, the IRF reporter was determined as 0.91 ± 0.032 in experiment [2] (agonist: 3'3'-cGAMP 10 ug/mL), 1.24 ± 0.15 in experiment [2] (agonist: LPS 0.1 ug/mL) and 1.15 ± 0.16 in experiment [2] (agonist: MPLA […]). Further, the viability score in experiment [3] is 0.986 (active).
Regarding `COc1cc([C@@H]2c3cc4c(cc3[C@H](O)[C@H]3COC(=O)[C@H]23)OCO4)cc(OC)c1OC` [Prestw-782], the values for the NF-kB reporter in experiment [1] (setting [4]), in experiment [1] (agonist: LPS 0.1 ug/mL) and in experiment [1] (agonist: MPLA […]) were 2.45 ± 0.14, 1.61 ± 0.098 and 2.69 ± 0.16, respectively. For the same molecule, the IRF reporter in experiment [2] (agonist: 3'3'-cGAMP 10 ug/mL) was 0.0908 ± 0.0036; in experiment [2] (agonist: LPS 0.1 ug/mL), 1.48 ± 0.1; in experiment [2] (agonist: MPLA […]), 1.6 ± 0.31. Further, the viability score in experiment [3] was 0.721 (active).
As to `O=[N+]([O-])Nc1ccc(Br)cn1`, the NF-kB reporter in experiment [1] (setting [4]) came to 0.998 ± 0.09; in experiment [1] (agonist: LPS 0.1 ug/mL) it was 0.98 ± 0.096; in experiment [1] (agonist: MPLA […]), 0.983 ± 0.048. Besides, the IRF reporter in experiment [2] (agonist: 3'3'-cGAMP 10 ug/mL) worked out at 0.961 ± 0.15; in experiment [2] (agonist: LPS 0.1 ug/mL), 1.09 ± 0.064; in experiment [2] (agonist: MPLA […]), 1.17 ± 0.095. Moreover, the viability score in experiment [3] is 0.997 (active).
Regarding `CC(=O)OC1CCC2(C)C(=CCC3C4CCC(=O)C4(C)CCC32)C1` (centres undefined), the NF-kB reporter in experiment [1] (setting [4]) came out at 0.92 ± 0.084; in experiment [1] (agonist: LPS 0.1 ug/mL), 0.901 ± 0.076; in experiment [1] (agonist: MPLA […]), 0.863 ± 0.092. In addition, the results for the IRF reporter in experiment [2] (agonist: 3'3'-cGAMP 10 ug/mL), in experiment [2] (agonist: LPS 0.1 ug/mL) and in experiment [2] (agonist: MPLA […]) were 0.969 ± 0.031, 1.08 ± 0.095 and 1.15 ± 0.13, respectively. The viability score in experiment [3] is 1 (active).
Consider `COc1ccc2c3c([nH]c2c1)C(C)=NCC3`, for which the figures for the NF-kB reporter in experiment [1] (setting [4]), in experiment [1] (agonist: LPS 0.1 ug/mL) and in experiment [1] (agonist: MPLA […]) were 0.359 ± 0.089, 0.917 ± 0.046 and 0.852 ± 0.054, respectively. Moreover, the IRF reporter in experiment [2] (agonist: 3'3'-cGAMP 10 ug/mL) came out at 0.778 ± 0.038; in experiment [2] (agonist: LPS 0.1 ug/mL) it was 0.771 ± 0.17; in experiment [2] (agonist: MPLA […]) it was 0.793 ± 0.15. The viability score in experiment [3] was 1 (active).
`CC(C)c1c(CN(C)C(C)Cc2ccccc2)n(C)n(-c2ccccc2)c1=O` (centres undefined) [Prestw-703]: the NF-kB reporter stood at 1.35 ± 0.082 in experiment [1] (setting [4]), 1 ± 0.17 in experiment [1] (agonist: LPS 0.1 ug/mL) and 1.05 ± 0.067 in experiment [1] (agonist: MPLA […]). Moreover, the IRF reporter in experiment [2] (agonist: 3'3'-cGAMP 10 ug/mL) amounted to 0.792 ± 0.03; in experiment [2] (agonist: LPS 0.1 ug/mL) it was 1.02 ± 0.073; in experiment [2] (agonist: MPLA […]) it was 0.995 ± 0.14. Also, in experiment [3], the viability score was 0.998 (active).
As to `CC12CCC3C(CCC4CC(Cl)CCC43C)C1CCC2=O` (centres undefined), the NF-kB reporter in experiment [1] (setting [4]) is 0.925 ± 0.074; in experiment [1] (agonist: LPS 0.1 ug/mL), 0.921 ± 0.077; in experiment [1] (agonist: MPLA […]), 0.906 ± 0.094. The IRF reporter in experiment [2] (agonist: 3'3'-cGAMP 10 ug/mL) stood at 0.961 ± 0.11; in experiment [2] (agonist: LPS 0.1 ug/mL) it was 0.953 ± 0.11; in experiment [2] (agonist: MPLA […]), 0.955 ± 0.16. The viability score in experiment [3] is 1.05 (active).
As to `COc1cc(C2c3cc4c(c(O)c3CC3COC(=O)C32)OCO4)cc(OC)c1OC` (centres undefined), the NF-kB reporter in experiment [1] (setting [4]) was 2.38 ± 0.14; in experiment [1] (agonist: LPS 0.1 ug/mL), 1.31 ± 0.086; in experiment [1] (agonist: MPLA […]) it was 2.08 ± 0.14. For the same molecule, the figures for the IRF reporter in experiment [2] (agonist: 3'3'-cGAMP 10 ug/mL), in experiment [2] (agonist: LPS 0.1 ug/mL) and in experiment [2] (agonist: MPLA […]) were 0.0984 ± 0.0043, 1.75 ± 0.2 and 1.92 ± 0.17, respectively. In addition, in experiment [3], the viability score was 0.735 (active).
`Cc1ccccc1N1C(=O)C(=Cc2ccc(-c3ccc(C(=O)O)c(Cl)c3)o2)C(=O)NC1=S`: the NF-kB reporter is 0.617 ± 0.049 in experiment [1] (setting [4]), 1.05 ± 0.067 in experiment [1] (agonist: LPS 0.1 ug/mL) and 0.9 ± 0.066 in experiment [1] (agonist: MPLA […]). For the same molecule, the IRF reporter stood at 0.692 ± 0.017 in experiment [2] (agonist: 3'3'-cGAMP 10 ug/mL), 1.24 ± 0.24 in experiment [2] (agonist: LPS 0.1 ug/mL) and 0.964 ± 0.2 in experiment [2] (agonist: MPLA […]). For the same molecule, the viability score in experiment [3] was 1.01 (active).
`CCCC(=O)c1ccc(N2CCN(C)CC2)c(F)c1`: the NF-kB reporter in experiment [1] (setting [4]) came out at 0.956 ± 0.097; in experiment [1] (agonist: LPS 0.1 ug/mL) it was 0.876 ± 0.1; in experiment [1] (agonist: MPLA […]) it was 0.906 ± 0.088. The IRF reporter turned out to be 1.02 ± 0.056 in experiment [2] (agonist: 3'3'-cGAMP 10 ug/mL), 1.22 ± 0.17 in experiment [2] (agonist: LPS 0.1 ug/mL) and 1.27 ± 0.24 in experiment [2] (agonist: MPLA […]). For the same molecule, the viability score in experiment [3] was 1.03 (active).
As to `Br.NCCc1cc(O)c(O)cc1O`, the NF-kB reporter in experiment [1] (setting [4]) came out at 1.04 ± 0.28; in experiment [1] (agonist: LPS 0.1 ug/mL), 0.911 ± 0.073; in experiment [1] (agonist: MPLA […]) it was 1.14 ± 0.08. For the same molecule, the figures for the IRF reporter in experiment [2] (agonist: 3'3'-cGAMP 10 ug/mL), in experiment [2] (agonist: LPS 0.1 ug/mL) and in experiment [2] (agonist: MPLA […]) were 0.609 ± 0.036, 1.32 ± 0.24 and 1.19 ± 0.19, respectively. Besides, the viability score in experiment [3] was 0.53 (inactive).
Turning to `CC(NC(C)(C)C)C(=O)c1cccc(Cl)c1.Cl` (centres undefined), the NF-kB reporter in experiment [1] (setting [4]) amounted to 0.906 ± 0.1; in experiment [1] (agonist: LPS 0.1 ug/mL) it was 1.09 ± 0.11; in experiment [1] (agonist: MPLA […]) it was 0.99 ± 0.048. Moreover, the IRF reporter in experiment [2] (agonist: 3'3'-cGAMP 10 ug/mL) turned out to be 0.986 ± 0.065; in experiment [2] (agonist: LPS 0.1 ug/mL) it was 0.955 ± 0.1; in experiment [2] (agonist: MPLA […]), 0.904 ± 0.14. Besides, in experiment [3], the viability score was 0.998 (active).
For `O=C(NCCN1CCOCC1)c1ccc(Cl)nc1`, the NF-kB reporter in experiment [1] (setting [4]) was found to be 0.917 ± 0.17; in experiment [1] (agonist: LPS 0.1 ug/mL) it was 1.15 ± 0.13; in experiment [1] (agonist: MPLA […]) it was 0.995 ± 0.1. Also, the IRF reporter came to 0.987 ± 0.026 in experiment [2] (agonist: 3'3'-cGAMP 10 ug/mL), 1.12 ± 0.21 in experiment [2] (agonist: LPS 0.1 ug/mL) and 1.09 ± 0.13 in experiment [2] (agonist: MPLA […]). Also, the viability score in experiment [3] is 0.972 (active).
As to `CN1C(=O)NC(=O)C(=Cc2ccc([N+](=O)[O-])s2)C1=O`, the NF-kB reporter was 1.12 ± 0.12 in experiment [1] (setting [4]), 1.08 ± 0.07 in experiment [1] (agonist: LPS 0.1 ug/mL) and 1.05 ± 0.036 in experiment [1] (agonist: MPLA […]). Besides, the IRF reporter in experiment [2] (agonist: 3'3'-cGAMP 10 ug/mL) was 0.895 ± 0.098; in experiment [2] (agonist: LPS 0.1 ug/mL) it was 0.925 ± 0.12; in experiment [2] (agonist: MPLA […]), 0.914 ± 0.19. Moreover, in experiment [3], the viability score is 1 (active).
Consider `CC(=O)OC1CN2CCC1CC2.Cl` (centres undefined), for which the NF-kB reporter is 0.984 ± 0.35 in experiment [1] (setting [4]), 0.984 ± 0.12 in experiment [1] (agonist: LPS 0.1 ug/mL) and 0.971 ± 0.061 in experiment [1] (agonist: MPLA […]). The IRF reporter came to 0.914 ± 0.052 in experiment [2] (agonist: 3'3'-cGAMP 10 ug/mL), 0.869 ± 0.15 in experiment [2] (agonist: LPS 0.1 ug/mL) and 0.862 ± 0.081 in experiment [2] (agonist: MPLA […]). For the same molecule, the viability score in experiment [3] was 1 (active).
For `CC(=O)OC1CCC2(C)C(CCC3C4CCC(=O)C4(C)CCC32)C1` (centres undefined), the NF-kB reporter was determined as 1.22 ± 0.29 in experiment [1] (setting [4]), 1.06 ± 0.054 in experiment [1] (agonist: LPS 0.1 ug/mL) and 1.02 ± 0.089 in experiment [1] (agonist: MPLA […]). Moreover, the IRF reporter was 0.939 ± 0.032 in experiment [2] (agonist: 3'3'-cGAMP 10 ug/mL), 1.21 ± 0.19 in experiment [2] (agonist: LPS 0.1 ug/mL) and 1.11 ± 0.18 in experiment [2] (agonist: MPLA […]). In addition, the viability score in experiment [3] is 1.01 (active).
